Mcl1 Bid PPI: Mcl-1/Bid binding inhibitors, primary screen, biochemical, TR-FRET, 1536-well | AID 1021, 2008 | Induced myeloid leukemia cell differentiation protein Mcl-1 (Homo sapiens), Q07820 | actives 0.97% (n = 220,000) | inhibition, % at 21.7 µM | TR-FRET Mcl-1/Bid-Dy647 peptide binding;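 active = compounds that cut the binding signal by more than half at the single screening dose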;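 also: His-tagged Mcl-1 with europium anti-His antibody binding Bid BH3 peptide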
eIF4E-4G inh: eIF4E–eIF4G protein interaction inhibitors, primary screen, biochemical, uHTS, TR-FRET, eIF4GI fragment; TR-FRET eIF4E-eIF4GI(517-606) binding, 2 h; inhibition, % at 21.7 µM; actives 0.37% (n = 220,000)
14-3-3 Bad PPI: inhibitors of 14-3-3 zeta/Bad binding, primary screen, biochemical, TR-FRET, bovine 14-3-3 zeta; 14-3-3 protein zeta/delta (Bos taurus), P63103; TR-FRET 14-3-3zeta/Dy647-pBad peptide displacement, 1 h; inhibition, % at 21.7 µM; actives 0.71% (n = 220,000); AID 781, 2007;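 active = inhibition above about 70%, limit read from the data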
Mcl1 Noxa PPI: Mcl-1/Noxa binding inhibitors, primary screen, biochemical, TR-FRET, 1536-well. TR-FRET Mcl-1/Noxa peptide binding, 2 h. actives 1.5% (n = 220,000). AID 1022, 2008. inhibition, % at 21.7 µM;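 active = compounds that cut the protein-peptide binding signal by more than 50% relative to plate controls in a single-dose test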;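 also: His-tagged Mcl-1 with rhodamine Noxa BH3 peptide and terbium anti-His antibody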
Mcl-1 Bim block: inhibitors of Bim peptide binding to Mcl-1, primary screen, biochemical, bead-based flow cytometry, multiplex; Bim peptide-Mcl-1 binding; inhibition, % at 10 µM; Induced myeloid leukemia cell differentiation protein Mcl-1 (Homo sapiens), Q07820; actives 0.1% (n = 190,000); AID 1009, 2008; in the data active = inhibition above about 40%
p47phox inh: p47phox/p22phox peptide binding inhibitors, primary screen, biochemical, uHTS, NADPH oxidase regulatory subunit | inhibition, % at 24.7 µM | fluorescence polarization, 2 h | actives 0.53% (n = 220,000) | Neutrophil cytosol factor 1 (Homo sapiens), P14598
Target sequence (P14598 whole entry, looked up): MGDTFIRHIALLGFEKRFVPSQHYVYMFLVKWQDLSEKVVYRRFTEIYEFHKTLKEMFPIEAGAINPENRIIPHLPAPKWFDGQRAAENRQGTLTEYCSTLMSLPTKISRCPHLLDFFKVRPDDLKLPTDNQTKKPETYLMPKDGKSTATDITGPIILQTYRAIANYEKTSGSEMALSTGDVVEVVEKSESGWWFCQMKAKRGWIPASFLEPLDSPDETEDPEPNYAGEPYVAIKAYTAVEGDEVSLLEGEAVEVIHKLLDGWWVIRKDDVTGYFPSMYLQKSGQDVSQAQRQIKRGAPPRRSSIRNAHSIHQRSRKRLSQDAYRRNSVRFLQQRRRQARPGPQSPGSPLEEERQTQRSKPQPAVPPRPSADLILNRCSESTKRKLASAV
Numbers stand for hits; – = inactive; · = not tested or not shown; [ ] = dose if it differs, or a comment. In the library only some 3.3% were active in any assay of this set; here they are far more common.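 The calls were made as follows, unless noted: active = inhibition above about 30% (limit read from the data); inactive = the rest.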

SMILES	Mcl1 Bid PPI	eIF4E-4G inh	14-3-3 Bad PPI	Mcl1 Noxa PPI	Mcl-1 Bim block	p47phox inh
C#CCOCCOCCOCCNc1nc(N2CCN(C(=O)C([C@@H](C)CC)n3cc(C(N)CC(C)C)nn3)CC2)nc(N2CCN(C(=O)[C@H](CCC(=O)O)n3cc(C(N)CC(C)C)nn3)CC2)n1 (some centres undefined)	–	–	–	–	–	·
CCOc1ccc(N/C(=C(/C(Cl)=C(Cl)Cl)[N+](=O)[O-])n2cncn2)cc1	77	–	–	–	–	–
CCC(CO)[n+]1c(C)cc(/C=C2\Sc3ccccc3N2Cc2ccccc2)cc1C (centres undefined)	–	–	–	–	–	–
COc1ccc(C2(O)CCN(CC(=O)Nc3nc(-c4ccccc4)cs3)CC2)cc1	–	–	–	–	–	–
O=C(CCCN1C(=O)/C(=C\c2cccc(Br)c2)SC1=S)Nc1cccnc1	59	–	–	–	–	–
CC1(C)CC2(CCO1)C(Nc1ccccc1)=NC(=S)N2c1ccccc1 (centres undefined)	–	–	–	–	·	–
COC(=O)/C=C/c1ccsc1NC(C)=O	–	–	–	–	–	–
Cc1c(NC(=O)c2cc(C(C)C)on2)c(=O)n(-c2ccccc2)n1C	–	–	–	–	–	–
CCCCCn1c(N)c(-c2nc3ccccc3s2)c2c([N+](=O)[O-])nn(CC)c(=O)c21	–	–	–	–	–	–
O=C(Nc1ccc(Cl)cc1Cl)c1ccc(-c2ccccc2)cc1	–	–	–	70	–	–
CNC[C@H](O)c1cccc(O)c1	–	–	–	–	–	–
CCCNS(=O)(=O)c1ccc2c(c1)n(C)c(=O)n2C	–	–	84	–	–	–
CC(C)c1nc(SCC(=O)Nc2c[nH]c(=O)[nH]c2=O)c2cnn(-c3ccccc3)c2n1	–	–	–	–	–	–
Cc1ccc(C(=O)COC(=O)CNC(=O)c2ccc(N3C(=O)c4ccccc4C3=O)cc2)cc1C	–	–	–	82.9	–	–
CCN(CC)C(=O)N1CCN(C)CC1	58.9	–	–	–	–	–
CC(C)(C)c1c(Cl)c(O)c(-c2ccccc2)c(=O)n1-c1ccccc1	86	33	80	–	–	–
CC(=O)N1CCN(C(=O)CSc2nc3c(cnn3-c3ccccc3)c(=O)[nH]2)CC1	–	–	–	–	–	–
C/C(=N\NC(=O)Cn1cc([N+](=O)[O-])cn1)c1ccco1	–	–	–	–	·	–
COc1c(Cl)cc(-c2noc(C)c2C(=O)NC(C)C)cc1Cl	–	42	–	–	–	–
O=C(Nc1cccc(S(=O)(=O)NC2=NCCCCC2)c1)c1cc(-c2ccncc2)nc2ccccc12	–	–	–	54.5	–	–
CCOc1cc(NC(=S)NCCCN2CCOCC2)c(OCC)cc1NC(=O)c1ccc(C)cc1	–	–	–	–	–	–
NC(=S)n1[nH]c(-c2ccc([N+](=O)[O-])cc2)c(N=Nc2cccc([N+](=O)[O-])c2)c1=O	82	–	91	85	–	–
COc1ccc(C2CC(c3ccccc3)Nc3nc(N)nn32)cc1 (centres undefined)	71	–	–	–	–	–
CS(=O)(=O)c1ccc(C(=O)NCCN2C(=O)S/C(=C\c3cccnc3)C2=O)cc1[N+](=O)[O-]	–	–	–	80.7	–	–
CN(C)c1ccc(NC(=O)/C=C/c2c(Cl)cccc2Cl)cc1	–	–	–	83	–	–
SMILES	Mcl1 Bid PPI	eIF4E-4G inh	14-3-3 Bad PPI	Mcl1 Noxa PPI	Mcl-1 Bim block	p47phox inh
Cc1ccc(-n2nnnc2SCC(=O)Nc2cccc(NC(=O)c3ccco3)c2)cc1C	63	–	–	–	–	–
COc1ccc(N/C(=C(/C(Cl)=C(Cl)Cl)[N+](=O)[O-])n2nnc3ccccc32)cc1OC	75	–	–	–	–	–
Cc1cccc(-c2n[nH]c(=S)n2C)c1	–	–	–	–	–	–
CC(C)CCC(C(=O)O)C(C)CC(=O)Nc1ccn(-c2ccccc2)n1 (centres undefined)	–	–	–	–	·	–
COc1ccc2c(c1)CC(C1(O)C(=O)N(C)c3ccccc31)C2=O (centres undefined)	–	–	74.4	–	–	–
Cc1ccc(C23CC4CC(CC(CN)(C4)C2)C3)cc1	–	86	–	–	–	–
Cn1c(CNc2ccccc2)nc2ccccc21	–	–	–	–	–	–
CCOc1ccccc1CN1CCN(CC2=Cc3cc(OC)ccc3OC2)CC1CCO (centres undefined)	–	–	–	–	·	–
Cc1cc(C)cc(N(CC(=O)NCCSCc2ccccc2)S(C)(=O)=O)c1	–	–	–	–	–	–
CCCN(CCC)CCOc1cc(C)ccc1C(C)C	–	–	–	–	–	–
O=c1[nH]c(=O)n(CCc2ccc(F)cc2)c(O)c1C=NCc1ccc2c(c1)OCO2	53	–	–	–	–	–
CCN1C(=O)/C(=C\N(C)C)S/C1=N\S(=O)(=O)c1ccccc1	–	–	92	–	–	–
O=C(Nc1ccccn1)c1cccc(S(=O)(=O)N2CCOCC2)c1	–	–	–	–	–	–
O=C(N/N=C/c1ccc2c(c1)OCO2)c1sc2cc(Cl)ccc2c1Cl	50.5	30.4	–	–	–	31.5
C1=CC2CC1CC2CN1CCN(Cc2ccccc2)CC1 (centres undefined)	61.3	–	–	–	–	–
Clc1cc2c(c(CSc3nc4ccccc4n4cccc34)c1)OCOC2	–	–	–	–	·	–
CCOc1ccc(NC(=S)NNc2ccnc3cc(Cl)ccc23)cc1	–	–	–	–	–	–
CCOc1ccc(CN(C)CCc2ccccn2)cc1	–	–	–	–	–	–
CCOC(=O)C1=C(C)N(c2ccc(C)cc2)C(=O)/C1=C\c1ccc(O)c(OC)c1	–	–	–	–	·	–
CN1CCN(c2ncnc3c2[nH]c2ccc(F)cc23)CC1	–	–	–	–	–	–
Cn1nc(Cc2n[nH]c(=S)n2C)c2ccccc2c1=O	–	–	–	–	·	–
COc1ccc(-c2nn3c(COc4ccccc4)nnc3s2)cc1OC	–	–	–	–	–	–
Nc1[nH]n(-c2ccccc2)c(=O)c1N=Nc1ccc2ncsc2c1	–	–	–	63	·	–
O=C1NC(=S)N(C(=O)c2ccc(F)cc2)/C1=C/c1cccnc1	–	–	–	–	·	–
CCOC(=O)C1=C(O)c2ccccc2C(=O)/C1=C\c1ccc(C)cc1	–	–	–	79.1	–	56.8
Cc1ccc(-n2cc(-c3ccccc3)c3c(NN4CCOCC4)ncnc32)cc1	–	–	–	–	–	94
